Test results as given in PubChem BioAssay (NCATS).
Inconclusive results are not listed. Activity calls are given as the source filed them. Calls come from the whole dose curve; as a rule, active = well fitted cell-killing curve with a large enough effect; inconclusive = small, poorly fitted or top-dose-only effect, or effect the other way; inactive = no such curve, though single readings can be large or run the other way.

Assays:
[1] = Quantitative High-Throughput drug screen in 47 multiple myeloma cell lines against the NCATS MIPE library collection: LP1_DSMZ cell viability assay (AID 1918982); note: nearly all actives have a fitted effect of over 35% in size
Outline: (§1)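 Cells were exposed to library compounds for 48 hours, after which ATP was measured by CellTiter-Glo. Signal was taken as median relative luminescence units.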

[2] = Quantitative High-Throughput drug screen in 47 multiple myeloma cell lines against the NCATS MIPE library collection: KMS28PE_JCRB cell viability assay (AID 1918983); note: nearly all actives have a fitted effect of over 35% in size
Outline: as §1

[3] = Quantitative High-Throughput drug screen in 47 multiple myeloma cell lines against the NCATS MIPE library collection: L363_DSMZ cell viability assay (AID 1918984); note: nearly all actives have a fitted effect of over 40% in size
Outline: as §1

[4] = Quantitative High-Throughput drug screen in 47 multiple myeloma cell lines against the NCATS MIPE library collection: KMS34_JCRB cell viability assay (AID 1918985); note: nearly all actives have a fitted effect of over 40% in size
Outline: as §1

[5] = Quantitative High-Throughput drug screen in 47 multiple myeloma cell lines against the NCATS MIPE library collection: OCIMY5_PLB cell viability assay (AID 1918988); note: nearly all actives have a fitted effect of over 65% in size
Outline: as §1

[6] = Quantitative High-Throughput drug screen in 47 multiple myeloma cell lines against the NCATS MIPE library collection: OPM1_PLB cell viability assay (AID 1918989); note: nearly all actives have a fitted effect of over 40% in size
Outline: as §1

[7] = Quantitative High-Throughput drug screen in 47 multiple myeloma cell lines against the NCATS MIPE library collection: XG6_PLB cell viability assay (AID 1919865); note: nearly all actives have a fitted effect of over 40% in size
Outline: as §1

[8] = Quantitative High-Throughput drug screen in 47 multiple myeloma cell lines against the NCATS MIPE library collection: OCIMY7_PLB cell viability assay (AID 1918987); note: nearly all actives have a fitted effect of over 65% in size
Outline: as §1

[9] = Quantitative High-Throughput drug screen in 47 multiple myeloma cell lines against the NCATS MIPE library collection: SKMM1_PLB cell viability assay (AID 1919863); details: SKMM1 myeloma viability, CellTiter-Glo ATP, 48 h; viability: hits give low values; note: nearly all actives have a fitted effect of over 35% in size; for viability: series mostly up to about 46 µM
Outline: as §1

[10] = Quantitative High-Throughput drug screen in 47 multiple myeloma cell lines against the NCATS MIPE library collection: U266_ATCC cell viability assay (AID 1919864); note: nearly all actives have a fitted effect of over 35% in size
Outline: as §1
Potency is the fitted concentration of half-maximal effect.

Cn1c(=O)c2c(ncn2CC(O)CO)n(C)c1=O (centres undefined)
inactive: Potency [1] | Potency [2] | Potency [4] | Potency [5] | Potency [6] | Potency [7]
active: Potency [3] 5.26 µM

S=P(N1CC1)(N1CC1)N1CC1
active: Potency [4] 0.0012 µM | Potency [8] 13.2 µM | Potency [7] 23.5 µM
inactive: Potency [1] | Potency [2] | Potency [5] | viability [9] 142%

CCCCCCNC(=O)n1cc(F)c(=O)[nH]c1=O
active: Potency [1] 11.8 µM | Potency [4] 8.33 µM
inactive: Potency [2]

O=C(N[C@H](CO)[C@H](O)c1ccc([N+](=O)[O-])cc1)C(Cl)Cl
inactive: Potency [1] | Potency [2] | Potency [4] | Potency [6] | viability [9] 115% | Potency [7]

COc1ncnc(NS(=O)(=O)c2ccc(N)cc2)c1OC
inactive: Potency [1] | Potency [2] | Potency [4] | viability [9] 128% | Potency [10] | Potency [7]

CCc1cc(C(N)=S)ccn1
inactive: Potency [1] | Potency [2] | Potency [3] | Potency [4] | Potency [6] | Potency [7]

C[C@@H](CN1CC(=O)NC(=O)C1)N1CC(=O)NC(=O)C1
inactive: Potency [1] | Potency [4] | Potency [5] | viability [9] 130% | Potency [10]
active: Potency [3] 2.96 µM | Potency [8] 2.35 µM

CCOCC(O)COc1ccc(NC(=O)CC[S+](C)C)cc1 (centres undefined)
inactive: Potency [1] | Potency [2] | Potency [3] | Potency [4] | Potency [5] | Potency [6] | viability [9] 111% | Potency [7]

C1CCC(C(CC2CCCCN2)C2CCCCC2)CC1 (centres undefined)
active: Potency [1] 14.8 µM | Potency [2] 18.7 µM | Potency [3] 8.33 µM | Potency [8] 14.8 µM | Potency [5] 9.35 µM | Potency [9] 18.7 µM | Potency [10] 11.8 µM | Potency [7] 20.9 µM

Cc1ncc([N+](=O)[O-])n1CCO
inactive: Potency [1] | Potency [2] | Potency [5] | Potency [6] | Potency [7]

Cc1onc(-c2ccccc2Cl)c1C(=O)N[C@@H]1C(=O)N2[C@@H]1SC(C)(C)[C@@H]2C(=O)O
inactive: Potency [1] | Potency [2] | Potency [4] | Potency [5] | Potency [6] | Potency [7]

Nc1nc(F)nc2c1ncn2[C@@H]1O[C@H](CO)[C@@H](O)[C@@H]1O
active: Potency [1] 0.59 µM | Potency [2] 0.372 µM | Potency [3] 0.148 µM | Potency [4] 0.296 µM | Potency [8] 0.118 µM | Potency [5] 0.0743 µM | Potency [6] 0.743 µM | Potency [9] 0.332 µM | Potency [10] 0.296 µM | Potency [7] 0.209 µM

Nc1nc(N)c2nc(CNc3ccc(C(=O)NC(CCC(=O)O)C(=O)O)cc3)cnc2n1 (centres undefined)
active: Potency [1] 0.0296 µM | Potency [10] 0.148 µM
inactive: Potency [2]

Oc1c(Cl)cc(Cl)c2cccnc12
active: Potency [1] 26.4 µM | Potency [2] 20.9 µM | Potency [3] 9.35 µM | Potency [4] 16.6 µM | Potency [8] 10.5 µM | Potency [5] 6.62 µM | Potency [6] 10.5 µM | Potency [9] 18.7 µM | Potency [10] 8.33 µM | Potency [7] 4.69 µM

CCCCc1oc2ccc(NS(C)(=O)=O)cc2c1C(=O)c1ccc(OCCCN(CCCC)CCCC)cc1
active: Potency [1] 16.6 µM | Potency [2] 20.9 µM | Potency [3] 8.33 µM | Potency [8] 18.7 µM | Potency [5] 4.69 µM | Potency [9] 18.7 µM | Potency [10] 14.8 µM | Potency [7] 8.33 µM

O=NN(CCCl)C(=O)NC1CCCCC1
inactive: Potency [1] | Potency [2] | Potency [3] | Potency [4] | Potency [6] | Potency [10] | Potency [7]

CC(C)C[C@H](NC(=O)[C@H](CCc1ccccc1)NC(=O)CN1CCOCC1)C(=O)N[C@@H](Cc1ccccc1)C(=O)N[C@@H](CC(C)C)C(=O)[C@@]1(C)CO1
active: Potency [1] 0.0093 µM | Potency [3] 0.001 µM | Potency [4] 0.0059 µM | Potency [8] 0.0118 µM | Potency [5] 0.0033 µM | Potency [9] 0.0209 µM | Potency [10] 0.0047 µM | Potency [7] 0.001 µM

COCCCOc1cc(C[C@@H](C[C@H](N)[C@@H](O)C[C@H](C(=O)NCC(C)(C)C(N)=O)C(C)C)C(C)C)ccc1OC
inactive: Potency [1] | Potency [2] | Potency [3] | Potency [4] | Potency [5] | Potency [6] | Potency [7]

CC(C)(C)C(=O)OCOP(=O)(COCCn1cnc2c(N)ncnc21)OCOC(=O)C(C)(C)C
active: Potency [1] 16.6 µM | Potency [2] 4.18 µM | Potency [3] 4.69 µM | Potency [5] 1.87 µM | Potency [9] 20.9 µM | Potency [10] 0.332 µM | Potency [7] 0.469 µM

CCCN[C@H]1CCc2nc(N)sc2C1
inactive: Potency [1] | Potency [2] | Potency [3] | Potency [4] | viability [9] 141% | Potency [10] | Potency [7]

CCCCS(=N)(=O)CCC(N)C(=O)O (centres undefined)
inactive: Potency [1] | Potency [2] | Potency [4] | Potency [10]

Nc1ccc(S(=O)(=O)Nc2ccccn2)cc1
inactive: Potency [1] | Potency [2] | Potency [3] | Potency [4] | Potency [6] | Potency [7]

O=S(=O)(O)CCS
inactive: Potency [1] | Potency [2] | Potency [4] | Potency [8] | Potency [6] | viability [9] 136% | Potency [7]

CC(C)(Sc1cc(C(C)(C)C)c(O)c(C(C)(C)C)c1)Sc1cc(C(C)(C)C)c(O)c(C(C)(C)C)c1
inactive: Potency [1] | Potency [2] | Potency [4] | Potency [5] | viability [9] 149%
active: Potency [10] 3.32 µM

NS(=O)(=O)c1cc2c(cc1Cl)NC(C(Cl)Cl)NS2(=O)=O (centres undefined)
inactive: Potency [1] | Potency [2] | Potency [3] | Potency [4] | Potency [5] | viability [9] 112% | Potency [7]

COC(=O)Nc1nc2ccc(Sc3ccccc3)cc2[nH]1
active: Potency [1] 2.35 µM | Potency [2] 5.26 µM | Potency [3] 0.469 µM | Potency [4] 2.96 µM | Potency [8] 0.209 µM | Potency [5] 1.18 µM | Potency [6] 1.66 µM | Potency [9] 3.32 µM

NNC(=O)c1ccncc1
inactive: Potency [1] | Potency [2] | Potency [3] | Potency [7]

Nc1[nH]c(=O)ncc1F
inactive: Potency [1] | Potency [2] | Potency [3] | Potency [8] | viability [9] 117%
active: Potency [10] 2.64 µM | Potency [7] 26.4 µM

COc1c(N2CCNC(C)C2)c(F)cc2c(=O)c(C(=O)O)cn(C3CC3)c12 (centres undefined)
inactive: Potency [1] | Potency [2] | Potency [5] | viability [9] 135% | Potency [10] | Potency [7]

CC(C)Cn1cnc2c(N)nc3ccccc3c21
inactive: Potency [1]
active: Potency [2] 23.5 µM | Potency [3] 4.18 µM | Potency [5] 16.6 µM | Potency [9] 14.8 µM | Potency [10] 20.9 µM

OC(Cn1cncn1)(Cn1cncn1)c1ccc(F)cc1F
inactive: Potency [1] | Potency [2] | Potency [5] | Potency [6] | Potency [10] | Potency [7]

CN1CCN(c2c(F)cc3c(=O)c(C(=O)O)cn(CCF)c3c2F)CC1
inactive: Potency [1] | Potency [2] | Potency [3] | Potency [6]

CC(C)(C#N)c1cc(Cn2cncn2)cc(C(C)(C)C#N)c1
inactive: Potency [1] | Potency [2] | Potency [3] | Potency [4] | Potency [5] | Potency [6] | Potency [7]

C[C@@H]1CN(c2c(F)c(N)c3c(=O)c(C(=O)O)cn(C4CC4)c3c2F)C[C@H](C)N1
inactive: Potency [1] | Potency [2] | Potency [3] | Potency [4] | Potency [6] | viability [9] 160% | Potency [7]

C[C@]12C=CC(=O)C=C1CC[C@@H]1[C@@H]2C(=O)C[C@@]2(C)[C@H]1CC[C@]2(O)C(=O)CO
inactive: Potency [1] | Potency [2] | Potency [4] | Potency [5] | viability [9] 141% | Potency [10] | Potency [7]

CN(C)c1ccc(C(=C2C=CC(=[N+](C)C)C=C2)c2ccc(N(C)C)cc2)cc1
active: Potency [1] 0.418 µM | Potency [2] 0.105 µM | Potency [4] 0.105 µM | Potency [8] 0.0187 µM | Potency [5] 0.0743 µM | Potency [6] 0.0118 µM | Potency [9] 0.0662 µM | Potency [10] 1.05 µM | Potency [7] 0.0833 µM

C#CCN[C@@H]1CCc2ccccc21
inactive: Potency [1] | Potency [3] | Potency [4] | Potency [6] | Potency [10]

CC1(C)[C@H](C(=O)O)N2C(=O)C[C@H]2S1(=O)=O
inactive: Potency [3] | viability [9] 120% | Potency [7]
active: Potency [1] 0.0012 µM

Cc1nnc(C(=O)NC(C)(C)c2nc(C(=O)NCc3ccc(F)cc3)c(O)c(=O)n2C)o1
inactive: Potency [2] | Potency [3] | Potency [4] | Potency [8] | viability [9] 152% | Potency [10] | Potency [7]

COc1cc(NCc2ccc3nc(N)nc(N)c3c2C)cc(OC)c1OC
active: Potency [2] 14.8 µM | Potency [3] 0.935 µM | Potency [4] 3.72 µM | Potency [8] 1.48 µM | Potency [5] 6.62 µM | Potency [6] 5.9 µM | Potency [9] 11.8 µM | Potency [10] 1.48 µM | Potency [7] 11.8 µM

CNS(=O)(=O)Cc1ccc2[nH]cc(CCN(C)C)c2c1
inactive: Potency [1] | Potency [4] | Potency [8] | Potency [5] | viability [9] 112% | Potency [7]

CCc1c2c(nc3ccc(OC(=O)N4CCC(N5CCCCC5)CC4)cc13)-c1cc3c(c(=O)n1C2)COC(=O)[C@]3(O)CC
active: Potency [2] 1.87 µM | Potency [3] 0.0372 µM | Potency [4] 1.18 µM | Potency [8] 0.296 µM | Potency [5] 1.48 µM | Potency [6] 13.2 µM | Potency [9] 0.526 µM | Potency [10] 0.166 µM | Potency [7] 0.418 µM

CC(=O)Oc1ccccc1C(=O)Nc1ncc([N+](=O)[O-])s1
active: Potency [1] 21.5 µM | Potency [3] 17.1 µM | Potency [4] 42.9 µM | Potency [8] 21.5 µM | Potency [5] 13.6 µM | Potency [9] 38.2 µM | Potency [7] 24.1 µM
